# Active and inactive are the calls of the source. The calls were made as follows: active = hit-call score of the fitted dose curve at least 0.9, where 1 is the maximum; inactive = score below 0.9.
# Read-out: Cytochrome P450 4A22 (Homo sapiens) (UniProt Q5TCH4)
# Assay: LTEA_HepaRG_CYP4A22: Life Technologies and Expression Analysis (LTEA) Assay for Cytochrome P450 4A22 (CYP4A22) using HepaRG (AID 2283495)
# Conditions: mRNA level, 48 h; actives raise or lower the signal
# Method: LTEA_HepaRG is a cell based, multiplexed-readout assay that uses HepaRG, a human liver cell line, with measurements taken at 48 hours after chemical dosing on a 96-well plate.LTEA_HepaRG_CYP4A22 is one of 102 assay component(s) measured in the LTEA HepaRG cell culture assay. It is a marker of NR mediated metabolism.Data from the assay component LTEA_HepaRG_CYP4A22 was analyzed into 1 endpoint. This assay endpoint, LTEA_HepaRG_CYP4A22, was analyzed with bidirectional fitting relative to DMSO as the negative control and baseline of activity. Using a type of inducible reporter, measures of mRNA induction for gain or loss-of-signal activity can be used to understand regulation of transcription factor activity. To generalize the intended target to other relatable targets, this assay endpoint is annotated to the cyp intended target family, where the subfamily is xenobiotic metabolism.
# A total of 1060 chemcials from the ToxCast library were tested in eight-point concentration-response experiments. Cell culture and cytotoxicity assays were conducted at Thermo Fisher Scientific's Custom Services facility (Madison, WI). A single lot of human HepaRG cells (Thermo Fisher Scientific, Frederick, MD) was used for the cell culture experiments. 96-well format collagen type I coated plates of human HepaRG cells were prepared using established methods. Briefly, cryopreserved HepaRG cells were thawed, plated at a density of approximately 100,000 cells/well in HepaRG Thaw, Plate, and General Purpose media (HPRG770, Thermo Fisher Scientific), and incubated for 48 hours. 0.5% DMSO was selected as vehicle control to balance the requisite need of DMSO in HepaRG cultures to maintain differentiation (for example, baseline metabolism, proportions of hepatocytes vs. cholangiocytes), while enabling further hepatic receptor pathway activation (for example, PXR and CAR) in response to chemical exposure. 48 hours after plating, the culture medium was replaced with HepaRG Serum-Free Incudtion Media. Cells were exposed to each test chemical in duplicate and maintained in CO2 incubators for another 48 hours. Chemical plates were thawed to room temperature and 200x concentrations of treatment groups were prepared. 8-point conentration-reponse curves were made with the highest exposure at 100 uM, followed by half-log dilutions, all in 0.5% DMSO. Each test plate contained variouse controls, induction positive controls (1mM phenobarbital), cytotoxicity positive controls ([…] aflatoxin B1), vehicle controls (0.5% DMSO), and total lysis controls (0.5% DMSO). Cell morphology images were taken using an Essen IncuCyte FLR automated microscope, with six 96-well plates imaged in about 24 minutes. Images were captured and exported and JPEG files. Spent culture media was transfered to black-well plates for the LDH assay, and remaining media was sorted at -80 C for later use. Cells were treated with RLT buffer and frozen until shipped for gene expression analysis. Total RNA was isolated from the cell suspension in 75 uL of Buffer RLT (Qiagen, Germantown, MD 20874) by Quintiles/Expression Analysis (Durham, NC) using a custom isolation procedure. Total RNA from each plate well was transferred to a preamplification plate. Fluidigm's 96.96 Dynamic ArrayTM (Fluidigm, Amsterdam, the Netherlands) technology was used for gene expression analyses by quantitative reverse transcription polymerase chain reaction (qRT-PCR, performed by Quintiles/Expression Analysis, Durham, NC)89. Standard TaqManTM Assays (Applied Biosystems/ThermoFisher Scientific, Foster City, CA) were used to assess the expression of 93 genes selected based on their selectivity and sensitivity to important hepatic receptors known to be modulated by environmental chemicals; importance in human hepatocyte functionality; and hepatotoxicity. […]
Compound,AC50,outcome
O=C(O)C(F)(F)C(F)(F)C(F)(F)C(F)(F)C(F)(F)F,13.3 µM (active),–
C=CC(=O)NCNC(=O)C=C,24.6 µM (active),–
Clc1ccc(Cl)cc1,–,inactive
COS(=O)(=O)OC,–,inactive
Oc1ccc(C(c2ccc(O)cc2)(C(F)(F)F)C(F)(F)F)cc1,–,inactive
CN(C)c1nc(=O)n(C2CCCCC2)c(=O)n1C,–,inactive
Cc1cc(-c2ccc(N)c(C)c2)ccc1N,–,inactive
Nc1ccc(-c2ccc(N)cc2)cc1,8.3 µM (active),–
CCCN(CCC)N=O,–,inactive
CO/C=C(/C(=O)OC)c1ccccc1COc1cccc(C(F)(F)F)n1,5.06 µM (active),–
COc1ccc(O)c(C(C)(C)C)c1,–,inactive
Cc1ccccc1[N+](=O)[O-],–,inactive
CCOP(=S)(OCC)SCSC(C)(C)C,–,inactive
CCC(C)c1cc([N+](=O)[O-])cc([N+](=O)[O-])c1O (stereo not given),2.35 µM (active),–
O=S(=O)(O)C(F)(F)C(F)(F)C(F)(F)C(F)(F)F,–,inactive
CC1=C2C[C@H]3[C@@H](CC=C4C[C@@H](O)CC[C@@]43C)[C@@H]2CC[C@]12O[C@@H]1C[C@H](C)CN[C@H]1[C@H]2C,–,inactive
CCC(C)(CC)c1cc(NC(=O)c2c(OC)cccc2OC)on1,19.5 µM (active),–
CCSC(=O)N(CC)C1CCCCC1,–,inactive
c1cc2ccc3cccc4ccc(c1)c2c34,–,inactive
O=C(O)C(F)(F)C(F)(F)C(F)(F)C(F)(F)C(F)(F)C(F)(F)C(F)(F)C(F)(F)C(F)(F)F,79.7 µM (active),–

Compound,AC50,outcome
CCC(C)(c1ccc(O)cc1)c1ccc(O)cc1,–,inactive
CC(C)C(=O)OCC(C)(C)C(OC(=O)C(C)C)C(C)C (stereo not given),–,inactive
NS(=O)(=O)C(F)(F)C(F)(F)C(F)(F)C(F)(F)C(F)(F)C(F)(F)C(F)(F)C(F)(F)F,11.1 µM (active),–
O=C(NC(=O)c1c(F)cccc1F)Nc1cc(Cl)c(OC(F)(F)C(F)F)c(Cl)c1,–,inactive
C=CC(N)=O,–,inactive
CC(C)(O)C(=O)Nc1ccc([N+](=O)[O-])c(C(F)(F)F)c1,–,inactive
Oc1ccc(Cl)cc1Cl,–,inactive
CC(C)(c1ccccc1)c1ccc(O)cc1,–,inactive
Cc1cc2c3c(c1)C(c1ccccc1)=N[C@@H](NC(=O)c1ccncc1)C(=O)N3CC2,36 µM (active),–
Oc1c(Cl)c(Cl)c(Cl)c(Cl)c1Cl,3.87 µM (active),–
N#Cc1ccc(N(CC(N)=O)CC(F)(F)F)cc1C(F)(F)F,–,inactive
CCNc1nc(NC(C)C)nc(SC)n1,–,inactive
CCCCCCOC(=O)c1ccccc1C(=O)OCCCCCC,83.9 µM (active),–
Cc1ccc(O)c(C)c1,–,inactive
C[C@]12CCC(=O)C=C1CC[C@@H]1[C@@H]2CC[C@@]2(C)[C@H]1CC[C@]2(C)O,69.8 µM (active),–
ClC1=C(Cl)[C@]2(Cl)[C@@H]3[C@@H](Cl)[C@H]4O[C@H]4[C@@H]3C1(Cl)C2(Cl)Cl,24.9 µM (active),–
ClC1=C(Cl)[C@]2(Cl)[C@@H]3[C@H]4C[C@H]([C@@H]5O[C@H]45)[C@@H]3[C@@]1(Cl)C2(Cl)Cl,32.5 µM (active),–
Nn1cnnc1,–,inactive
CCCCCCCCOC(=O)c1ccccc1C(=O)OCCCCCCCC,–,inactive
O=C(N[C@H]1CN2CCC1CC2)c1cc2ccoc2cn1,–,inactive
